The values that follow come from the supplement of paper PMC9023506.

Where a name gives a salt, the structure may show the parent alone.

The test system of the assay is Danio rerio larvae (5 dpf). The assay can be described thus: activity during period 15 (no stimuli), difference vs DMSO (percentage points (treated minus DMSO)); higher = more of the behaviour than the DMSO vehicle control. The settings on record: 10 µM; exposure time: 3 h pre-incubation + 3 h imaging. The protocol:
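5-dpf wild-type zebrafish larvae were imaged in 96-well plates. They were treated with 190 Tocris FDA-approved drugs at 10 µM (1 µl/ml DMSO) for 3 h before and 3 h during imaging at 28.5 °C, 48 larvae per drug. Automated image analysis gave % time moving and optomotor responses. Values are drug group mean minus DMSO vehicle mean (n=844), in percentage points, for 10 behaviours.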
`Cc1cn([C@H]2C=C[C@@H](CO)O2)c(=O)[nH]c1=O` [Stavudine]: the “activity during period 15” value is -0.445. Then `O=c1[nH]c(=O)n([C@H]2C[C@H](O)[C@@H](CO)O2)cc1C(F)(F)F` [Trifluorothymidine], with -1.33. For `CCOc1nc2cccc(C(=O)O)c2n1Cc1ccc(-c2ccccc2-c2nnn[nH]2)cc1` [Candesartan] the value was -1.51; for `CC(=O)Oc1ccccc1C(=O)O` [Aspirin], -1.19.

In the case of `CCCN(CCC)S(=O)(=O)c1ccc(C(=O)O)cc1` [Probenecid], the “activity during period 15” value was -4.09.

In the case of `CC(C)COCC(CN(Cc1ccccc1)c1ccccc1)N1CCCC1` (stereo not given) [Bepridil hydrochloride], the “activity during period 15” value came to 13.7. Take `CC(C)[C@H]1CC[C@H](C(=O)N[C@H](Cc2ccccc2)C(=O)O)CC1` [Nateglinide]: the “activity during period 15” value is -0.384. For `CC(c1cc2ccccc2s1)N(O)C(N)=O` (stereo not given) [Zileuton] the value was 3.35. For `CC(=O)O[C@]1(C(C)=O)CC[C@H]2[C@@H]3C=C(C)C4=CC(=O)CC[C@]4(C)[C@H]3CC[C@@]21C` [Megestrol Acetate] the value was -0.283.

For the molecule `C[C@H]1O[C@H](O[C@H]2[C@H](O)[C@@H](O)[C@@H](O[C@H]3[C@H](O)[C@@H](O)C(O)O[C@@H]3CO)O[C@@H]2CO)[C@H](O)[C@@H](O)[C@@H]1N[C@H]1C=C(CO)[C@@H](O)[C@H](O)[C@H]1O` (stereo not given in full) [Acarbose], the “activity during period 15” value was 1.42. Then `CN/C(=N\CCSCc1nc[nH]c1C)NC#N` [Cimetidine], with -5.2; and `N#Cc1ccc(C(c2ccc(C#N)cc2)n2cncn2)cc1` [Letrozole], with 0.514.

Regarding `Cc1nc(-c2ccc(OCC(C)C)c(C#N)c2)sc1C(=O)O` [Febuxostat], the “activity during period 15” value was determined as 10. For `CC(CCc1ccc(O)cc1)NCCc1ccc(O)c(O)c1` (stereo not given) [Dobutamine hydrochloride] the value was -8.99; for `CN[C@H]1CC[C@@H](c2ccc(Cl)c(Cl)c2)c2ccccc21` [Sertraline hydrochloride], -26; for `COc1cc2nccc(Oc3ccc(NC(=O)C4(C(=O)Nc5ccc(F)cc5)CC4)cc3)c2cc1OC`, 16.2.

As for `CN(CCOc1ccc(CC2SC(=O)NC2=O)cc1)c1ccccn1` (stereo not given) [Rosiglitazone], the “activity during period 15” value was determined as 7.42. Then `Clc1ccc2nsnc2c1NC1=NCCN1` [Tizanidine hydrochloride], with -20.8.

On to `Nc1cc(N2CCCCC2)nc(N)[n+]1[O-]` [Minoxidil], for which the “activity during period 15” value is 6.89. For `Cc1ccc(N(CC2=NCCN2)c2cccc(O)c2)cc1` [Phentolamine Mesylate] the value was 4.99. For the molecule `CC(=O)Oc1cc2c(s1)CCN(C(C(=O)C1CC1)c1ccccc1F)C2` (stereo not given) [Prasugrel], the “activity during period 15” value was determined as 11.8. Regarding `OC(c1cc(C(F)(F)F)nc2c(C(F)(F)F)cccc12)C1CCCCN1` (stereo not given) [Mefloquine hydrochloride], the “activity during period 15” value is -1.13. For `CCOC(=O)C1=C(C)NC(C)=C(C(=O)OC)C1c1cccc(Cl)c1Cl` (stereo not given) [Felodipine] the value was -11.6; for `Cc1ccc(O)c([C@H](CCN(C(C)C)C(C)C)c2ccccc2)c1` [Tolterodine L-tartrate], 13.9; for `CS(=O)(=O)CCNCc1ccc(-c2ccc3ncnc(Nc4ccc(OCc5cccc(F)c5)c(Cl)c4)c3c2)o1` [Lapatinib], -13.3. Turning to `Nc1nc2c(ncn2COCCO)c(=O)[nH]1` [Acyclovir], the “activity during period 15” value is -4.38. For `CC(C)(C#N)c1cc(Cn2cncn2)cc(C(C)(C)C#N)c1` [Anastrozole] the value was 2.84; for `OCc1cc(C(O)CNCCCCCCOCCCCc2ccccc2)ccc1O` (stereo not given) [Salmeterol xinafoate], 23.9; for `Cc1ccc(-c2cc(C(F)(F)F)nn2-c2ccc(S(N)(=O)=O)cc2)cc1` [Celecoxib], 3.28. Then `Nc1ccn([C@@H]2O[C@H](CO)[C@@H](O)C2(F)F)c(=O)n1` [Gemcitabine hydrochloride], with -1.53; and `C[C@H]1C[C@@H]2[C@H]([C@@H](O)C[C@@]3(C)[C@H]2CC[C@]3(O)C(=O)CO)[C@@]2(C)C=CC(=O)C=C12` [Methylprednisolone], with -4.72; and `CC(C)CN(C[C@@H](O)[C@H](Cc1ccccc1)NC(=O)O[C@H]1CO[C@H]2OCC[C@H]21)S(=O)(=O)c1ccc(N)cc1` [Darunavir], with 11.1. Then `CCN(Cc1ccncc1)C(=O)C(CO)c1ccccc1` (stereo not given) [Tropicamide], with 6.31; and `Nc1nc2[nH]cc(CCc3ccc(C(=O)N[C@@H](CCC(=O)O)C(=O)O)cc3)c2c(=O)[nH]1` [Pemetrexed], with 1.39.

With `CCCCNc1cc(C(=O)O)cc(S(N)(=O)=O)c1Oc1ccccc1` [Bumetanide], the “activity during period 15” value is -2.8. `COc1ccc([C@@H]2Sc3ccccc3N(CCN(C)C)C(=O)[C@@H]2OC(C)=O)cc1` [Diltiazem hydrochloride]: the “activity during period 15” value is -3.65. Consider `Cn1nnc2c(C(N)=O)ncn2c1=O` [Temozolomide], for which the “activity during period 15” value worked out at 2.03.

Consider `CN(C)CCc1c[nH]c2ccc(C[C@H]3COC(=O)N3)cc12` [Zolmitriptan], for which the “activity during period 15” value turned out to be 2.6. For `CCCN(CCc1cccs1)[C@H]1CCc2c(O)cccc2C1` [Rotigotine hydrochloride] the value was -35.4.

`CN1CCC[C@@H]1Cc1c[nH]c2ccc(CCS(=O)(=O)c3ccccc3)cc12` [Eletriptan hydrobromide]: the “activity during period 15” value was -0.424.
